Bioassay records: PubChem BioAssay, National Center for Advancing Translational Sciences (NCATS)
Compounds with a hit are over-represented: about 12% of the library has one in this group of screens.
CHX counter: counter-screen hit for Shiga toxin inhibitors, cycloheximide. cell reporter, cycloheximide protein synthesis inhibition counterscreen. max response, %. hit rate 12% among 300,000. AID 2314; in the data active = max response mostly above about 13%, no sharp cut-off; inactive = mostly below about 14%; note: read at 38.3 µM for the half of the compounds with a filed dose; 0% is about no effect
LASV entry inh: inhibitors of Lassa virus binding or cell entry; Potency, µM (series often up to 37.9 µM), for the others: top-dose activity change, negative = inhibition, hits mostly inhibitors; hit rate 1.2% among 300,000; Lassa virus pseudotype entry inhibition, cell reporter; calls by dose curve; tested in HEK293 cells; note: potency is the fitted concentration of half-maximal effect; % is set by controls: 0 for no effect and ±100 for the full control effect; nearly all actives have a fitted effect of over 50% in size
MARV entry inh: Marburg virus entry inhibition; Marburg virus pseudotyped entry inhibition, cell reporter; hit rate 1.8% among 300,000; AID 540276; Potency, µM (doses to about 37.8 µM), inactives show at the highest dose activity change, negative = inhibition, hits mostly inhibitors; calls by dose curve; tested in HEK293 cells; note: potency is the fitted concentration of half-maximal effect; % is set by controls: 0 for no effect and ±100 for the full control effect
Shiga inhibitor: Shiga toxin inhibition; Vero cells, Shiga toxin protein synthesis inhibition reporter; inhibition, % at 38.7 µM; hit rate 9.2% among 290,000; in the data active = inhibition mostly above about 28%, no sharp cut-off; inactive = mostly below about 43%; note: 0% is about no effect
An asterisk follows results filed as active; ? = inconclusive; nt = no result shown; [ ] = dose if it differs, or a comment.

SMILES	CHX counter	LASV entry inh	MARV entry inh	Shiga inhibitor
CC(C)C[C@@H]1COc2cccc(NN3CCN(C)CC3)c2S(=O)(=O)N1	nt	-1%[46.1 µM]	nt	nt
CCn1c(O)c(/C=C2\C=Nc3ccccc32)sc1=Nc1ccccc1	27*	-6%	-12%	98*
Cc1ccc(Cn2c(CO)cnc2SCC(=O)NCc2ccccc2Cl)cc1	nt	11%[46.1 µM]	nt	nt
Cc1ccc(-n2c(C)cc(C(=O)Cn3nc(C(=O)O)c4ccccc4c3=O)c2C)cc1	19*	?	?	42*
O=C(CSc1nnc2ccccn12)N1CCc2ccccc2C1	29*	4%	8%	136*
COC(=O)[C@@H]1CC23C(=NC(c4ccc([N+](=O)[O-])cc4)=C(C(F)(F)F)[C@@H]2N(C)c2ccccc23)N1C(C)=O (stereo partly drawn)	nt	nt	8%[14.2 µM]	nt
CC[C@H](C)[C@H](NC(=O)[C@H](Cc1ccc(O)cc1)NC(=O)[C@@H]1CCCN1C(=O)[C@@H](N)CCCN=C(N)N)C(=O)N[C@@H](CC(C)C)C(=O)O	-5	nt	nt	-2
Cc1ccccc1C(=O)Oc1ccc(-c2csnn2)cc1	22*	16%	13%[46.1 µM]	21
O=C(CC1CCCCC1)NCc1ccc(Cl)cc1	27*	?	6%	nt
Cc1nn(-c2ccccc2)c(Cl)c1C(=O)Nc1nnc(C2CCCCC2)s1	-2	?	?	3
CCN(CC)C(=O)CSc1nc2ccc(NC(=O)CSc3nnc(N)s3)cc2s1	-3	?	?	-2
CCc1ccc(NC(=O)CSc2nnc(C3CC3)n2CC2CCCO2)cc1 (stereo not drawn)	-4	0%	0%[46.1 µM]	-10
FC(F)(F)c1ccccc1Nc1nccs1	-5	2%	0%	-21
O=C(NCCC1=CCCCC1)c1cc2ccccc2oc1=O	19*	nt	nt	67*
Cc1ccc(OCC(=O)Nc2ccc3c(c2)OCO3)cc1C	25*	nt	nt	29*
CCNc1nc(NC(C)C)nc(SCCOc2ccc(C)cc2)n1	10	?	?	16
CC(=O)Nc1cccc(N(C)C)c1	-1	-11%	-8%	8
CN(C(=O)CSc1nncn2c1cc1occc12)c1ccccc1	nt	6%[46.1 µM]	nt	nt
O=C(Cc1c(F)cccc1Cl)NC1=NCCS1	20*	-6%[46.1 µM]	?	3
O=C(O)CSCC(=O)N1CCc2c([nH]c3ccccc23)C1C(F)(F)F (stereo not drawn)	-5	20%[46.1 µM]	8%[46.1 µM]	-8
Clc1ccc2oc(-c3cccnc3)nc2c1	47*	18%	9%	85*
CCc1ccc(OCc2n[nH]c(=S)n2C(C)CCCC(C)C)cc1 (stereo not drawn)	-6	nt	nt	-9
Cc1cc(C(=O)COC(=O)CC2Sc3ccccc3NC2=O)c(C)n1-c1ccc2c(c1)OCO2 (stereo not drawn)	27*	-6%	16%	37
CN=c1scc(C)n1/N=C/c1ccc2c(c1)OCO2	28*	3.5µM*	?	69*
COc1ccc(-c2cnnc(N/N=C/c3ccc(O)cc3)n2)cc1	30	2µM*	?	31
SMILES	CHX counter	LASV entry inh	MARV entry inh	Shiga inhibitor
COc1cccc(NC(=O)N2CCN(c3nc(-c4cccc(OC)c4)cs3)CC2)c1	10	nt	nt	2
CCCCNC1=CC(=O)C(=O)c2ccccc21	4	?	16µM*	4
COc1ccc(/C=N/NC(=O)c2ccc3nc[nH]c3c2)c(OC)c1	0	nt	nt	-4
O=C(/C=C/c1ccccc1)N1CCC(c2ccccc2)C1 (stereo not drawn)	59*	?	?	74*
COCCNC(=O)C1(C(F)(F)F)C/C(=C/CCO)CCCO1 (stereo not drawn)	9	nt	nt	3
O=C(NC(=S)Nc1c(Cl)ccc2nsnc12)c1ccco1	-2	-24%	11%	-5
Cc1ccc(-c2noc(C3CCCN(C(=O)c4ccccc4)C3)n2)o1 (stereo not drawn)	41*	?	0%	59*
COc1ccccc1Nc1n[nH]c(=S)s1	-3	18%	27%[46.1 µM]	2
C=CCN1c2ccccc2[C@]23CCC(=O)N(CC(=O)OC)C2=NC(C(=O)OC)=C(C(=O)OC)[C@H]13	nt	nt	18%[14.2 µM]	nt
C[C@@H](C(=O)Nc1nc2ccccc2s1)N1C(=O)C2CC=CCC2C1=O (stereo partly drawn)	17	-14%	10%	22
COc1ccc(C(=O)CNc2ccccc2Br)cc1	41*	2%[46.1 µM]	?	74*
O=C(COc1ccc2ccc(=O)oc2c1)Nc1ccc2c(c1)OCCO2	13*	13%	-2%	9
Cc1cccc(NC(=O)C(Cc2ccccc2)NS(=O)(=O)c2ccc3c(c2)c(=O)n(C)c(=O)n3C)c1 (stereo not drawn)	nt	26%[46.1 µM]	-9%[46.1 µM]	nt
O=C(Nc1ccc(Cl)cc1)N1CCOCC1	14*	?	0%	nt
Cc1cc(C)cc(OCC(=O)NC2=NCCS2)c1	7	16%	3%	-3
CCSc1nc(-c2cccnc2)ccc1C#N	-6	-17%	-7%	-13
COc1ccc(C)cc1NC(=S)N1CCN(c2ccccn2)CC1	35*	11%	?	62*
COc1ccccc1-c1nc(SCc2ccccn2)n[nH]1	41*	?	0%	76*
CC(C)c1ccc2oc(-c3ccc(NC(=O)c4ncn[nH]4)cc3)nc2c1	49*	-6%	-1%	86*
Cc1ccccc1CSc1nnc(-c2ccncc2)o1	13*	nt	nt	39
